PubChem BioAssay (Tox21)
Results filed as inconclusive are left out. A call without a number means that no potency is given here. Active and inactive are the calls of the source. Calls come from the whole dose curve.

Test: p53 small molecule agonists, cell-based qHTS assay with rat liver microsomes: qHTS cell viability counter screen (AID 1963580); note: nearly all actives have a fitted effect of over 45% in size
Conditions: p53RE-bla HCT-116 + rat microsomes, ATP viability, 16 h; series mostly up to 66 µM
Excerpt: National Center for Advancing Translational Sciences [NCATS]
Division of Preclinical Innovation [DPI]
U.S. Environmental Protection Agency [EPA]
National Institutes of Environmental Health Sciences [NIEHS]
National Toxicology Program [NTP]
U.S. Food and Drug Administration [FDA]
p53, a tumor suppressor protein, is activated following cellular insult, including DNA damage and other cellular stresses. The activation of p53 regulates cell fate by inducing DNA repair, cell cycle arrest, apoptosis, or cellular senescence. The activation of p53, therefore, is a good indicator of DNA damage and other cellular stresses. The CellSensor p53RE-bla HCT-116 cell line contains a stably integrated beta-lactamase reporter gene under control of the p53 response elements. The activation of the reporter gene under culture conditions can be detected by fluorescence intensity. This cell line was used to screen the Tox21 10K compound library in the condition of presence of rat liver microsomes and to identify agonists that activate the p53 signaling pathway after in vitro metabolic activation (Ooka et al., Archive of Toxicology 96:1975-1987, 2022). The cytotoxicity of the Tox21 compound library against the p53 RE-bla HCT-116 cell line was tested in parallel by measuring the intra cellular ATP content in the same wells.
Tox21 Assay Protocol Summary:
The p53RE-bla cells were dispensed at 4,000cells/3ul/well in 1536-well black-clear bottom plates. After the assay plates were incubated at 37 C, 5% CO2 incubator for 5 hours, 23 nL of compounds dissolved in DMSO, positive controls or DMSO only was transferred to the assay plate. Following compound addition, 3 uL of rat liver microsomes (Molecular Toxicology, Boone, NC) at final concentration of 0.5 mg/mL and 1uL of B-Nicotinamide adenine dinucleotide 2'-phosphate (NADPH) at final concentration of 0.5 mg/mL were transferred to the assay plate. The plates were incubated at 37 C for 16 hours. 1 uL of LiveBLAzer detection mixture was added to each well and the plates were incubated at room temperature in the dark for 2 h. Fluorescence intensity at 460 and 530 nm emission and 405 nm excitation were measured by an Envision plate reader. For cell viability readout that measures cytotoxicity, 4 ul/well of CellTiter-Glo reagent was added into the assay plates using a Flying Reagent Dispenser. After 30 min incubation at room temperature, the luminescence intensity in the plates was measured using a ViewLux plate reader.
Potency is the fitted concentration of half-maximal effect.

Structure (SMILES)	Potency
ClCCN1CCOCC1	inactive
N#CCCCCC#N	inactive
CNC(=O)N(C)c1nnc(C(C)(C)C)s1	inactive
COC(=O)c1cncn1C(C)c1ccccc1 (stereo not given)	inactive
CNC(=S)S	inactive
COC(=O)c1ccccc1N	inactive
Nn1cnnc1	inactive
Cl/C=C\CCl	inactive
Nc1ccccc1C(=O)OCC(O)CO (stereo not given)	inactive
CC(Cl)Cl	inactive
C#CC(C)(C)NC(=O)c1cc(Cl)cc(Cl)c1	inactive
C[N+](C)(C)C	inactive
C=CC(=O)OCCO	inactive
CN(C)c1ccc(C(=O)c2ccc(N(C)C)cc2)cc1	inactive
O=C(O)COc1ccccc1	inactive
OCCCCO	inactive
Sc1ccccc1Cl	inactive
CCOS(C)(=O)=O	inactive
CN(C)c1ccccc1	inactive
CCCCCCC1CCOC1=O (stereo not given)	inactive

Structure (SMILES)	Potency
CCOP(=S)(OCC)Oc1ccc2c(C)c(Cl)c(=O)oc2c1	inactive
Clc1cnc(Oc2ccc(Oc3ncc(Cl)cc3Cl)cc2)c(Cl)c1	inactive
CCCCCCn1cc[n+](C)c1	inactive
CCOC(=O)c1ccccc1C(=O)OCC	inactive
CNC(=O)NC(O)C(Cl)(Cl)Cl (stereo not given)	inactive
CC(C)OC(=O)Nc1ccccc1	inactive
C#CCOC(=O)/C=C(C)/C=C/CC(C)CCCC(C)C (stereo not given)	inactive
O=C(Cl)c1ccccc1	inactive
C[C@@H]1O[C@@H](O[C@H]2C[C@@H](O)[C@]3(CO)[C@H]4[C@H](O)C[C@]5(C)[C@@H](C6=CC(=O)OC6)CC[C@]5(O)[C@@H]4CC[C@]3(O)C2)[C@H](O)[C@H](O)[C@H]1O	0.112 µM (active)
Clc1ccc(Cl)cc1	inactive
CCNc1nc(NCC)nc(SC)n1	inactive
CN1CCC(N(Cc2ccccc2)c2ccccc2)CC1	inactive
Nc1ccccc1Cl	inactive
COc1cc2c(cc1OC)[C@@]13CCN4CC5=CCO[C@H]6CC(=O)N2[C@H]1[C@H]6[C@H]5C[C@H]43	inactive
CC1CCC(=O)O1 (stereo not given)	inactive
Clc1nc(Cl)nc(Cl)n1	inactive
Oc1ccc(Cl)c(Cl)c1	inactive
C1=Cc2cccc3cccc1c23	inactive
CCOC(=O)C1(c2ccccc2)CCN(CCC(C#N)(c2ccccc2)c2ccccc2)CC1	inactive
CCCCCCCCSC(=O)Oc1cc(Cl)nnc1-c1ccccc1	inactive
